Source: PubChem BioAssay
Hits are enriched below; roughly 2.3% of the tested compounds scored in any of these assays.
p53ts 39C kill: kills p53ts cells at the nonpermissive temperature | Potency, µM (series often up to 46.1 µM), for the others: at the highest dose activity change, negative = cell killing, hits mostly cytotoxic | H1299-p53A138V viability at 39C, ATP luminescence, 24 h | 130,000 compounds, 1.5% hits; note: % is set by controls: 0 for no effect and ±100 for the full control effect; nearly all actives have a fitted effect of over 55% in size
ERK AVP inh: vasopressin-driven ERK pathway inhibition. HEK293-V1b, vasopressin-stimulated pERK AlphaScreen. Potency, µM (top dose mostly 57.5 µM), for inactives: top-dose activity, negative = inhibition, hits mostly inhibitors. AID 995. 72,000 compounds, 0.99% hits; note: % is set by controls: 0 for no effect and ±100 for the full control effect; nearly all actives have a fitted effect of over 55% in size
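HEK293 cells stably expressing V1b receptor, preincubated 30 min at 37 °C with compound, then stimulated 5 min with 25 nM vasopressin. Phospho-ERK by AlphaScreen SureFire after 5 h RT; normalized to DMSO and vasopressin; AC50 by Hill fit.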
IkB signaling: suppresses IkB signaling in ABC-DLBCL reporter cells; ABC-DLBCL IkBa-CBG/CBR dual luciferase ratio, 4 h; response scale: scaled: untreated 0%, proteasome inhibitor 100%; 110,000 compounds, 0.04% hits; AID 445; Potency, µM (doses to about 57.1 µM), for the others: at the top dose IkBa stabilization activation; active = well fitted curve in the direction sought with a large enough effect in the signal ratio, not every such curve was filed as active; inconclusive = small, poorly fitted or top-dose-only effect, or a change in a side signal; the % refers to the signal ratio;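 note: the direction sought is a rising ratio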
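Luminescence ratio of IκBα-fused green versus native red beetle luciferase in OCI-Ly3 cells, 4 h post-doxycycline with compound; red signal alone, scaled from basal (0%) to zero light (-100%), flagged nonspecific or cytotoxic effects.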
Imprint erasure: inducers of genomic imprint erasure in mouse ES cells; Potency, µM (highest dose often 60.7 µM), inactives show at the top dose activity change, positive = activation, actives largely listed as activators; mouse ES Peg3-LacZ reporter, beta-gal luminescence, 40 h; 110,000 compounds, 0.02% hits
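Readout: BetaGlo luminescence (5 min, room temp) for LacZ from the normally silent maternal Peg3 allele in female Peg3LacZ-Neo ES cells. Cells 300/well, 40 h, 37C, 5% CO2. Data normalized per plate to negative controls.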
p53ts 32C kill: p53ts cell cytotoxicity, permissive temperature; 130,000 compounds, 0.93% hits; H1299-p53A138V at 32C, ATP luminescence viability, 24 h; Potency, µM (top dose mostly 46.1 µM), for the others: at the top dose activity change, negative = cytotoxicity, hits mostly cytotoxic; AID 924;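 note: 0% = DMSO and -100% = full killing by reference compound; nearly all actives have a fitted effect of over 55% in size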
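Viability by ATPlite luminescence after 24 h compound treatment (up to 46 uM) at the permissive 32C. Cells are H1299 carrying p53 A138V. Scale runs from DMSO basal to 100 uM tamoxifen as full kill; AC50 from Hill fits.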
Numbers without * were called inactive; ? = inconclusive; . = not tested or not shown; [ ] = dose if it differs, or a comment. Unless noted, calls come from the whole dose curve; as a rule, active = well fitted curve in the direction sought with a large enough effect; inconclusive = small, poorly fitted or top-dose-only effect, or another doubt; inactive = no such curve, though single readings can be large; an effect the other way counts as inactive or inconclusive. Potency is the fitted concentration of half-maximal effect.

SMILES	p53ts 39C kill	ERK AVP inh	IkB signaling	Imprint erasure	p53ts 32C kill
CCN1CCN(C(=O)c2cc3c(=O)n4ccccc4nc3n2Cc2ccccc2)CC1	13µM*	-15%	1%	-88%	13µM*
O=C(CC1SC2=NCCN2C1=O)Nc1ccc(Cl)cc1 (stereo not drawn)	9%	-17%	-3%	6%	5%
CC1=C(/C=C/C(C)=C/C=C/C(C)=C/C(=O)Nc2ccc(O)cc2)C(C)(C)CCC1	16µM*	7%	?	-19%	?
Oc1c(C(Nc2nc3ccccc3s2)c2ccco2)ccc2cccnc12 (stereo not drawn)	?	?	?	-34%	0%
COCCCn1c(-c2ccco2)nc2ccccc2c1=O	-3%	-17%	-4%	-6%	4%
O=C(Nc1ccc(-c2nc3ccccc3o2)cc1)C1CCCO1 (stereo not drawn)	10µM*	-29%	?	.	16µM*
Cc1nnc(NC(=O)c2nc(S(=O)(=O)Cc3ccccc3)ncc2Cl)s1	16µM*	.	1%	-34%[10.9 µM]	?
O=C(NCCN1CCCCC1)c1ccc(-n2c(=O)c(=O)[nH]c3ccccc32)cc1	-3%	.	.	.	-1%
O=C(NCC12CC3CC(CC(C3)C1)C2)c1cc2n(n1)C(C(F)(F)F)CC(c1ccco1)N2 (stereo not drawn)	20µM*	37%	4%	-21%	-30%
Clc1ccc(-c2nnc(SCc3ccon3)o2)c(Cl)c1	10µM*	-16%	-1%	-70%	10µM*
N=C(N)C(N=Nc1ccccc1)C(=N)N (stereo not drawn)	1%[9.22 µM]	-14%[11.5 µM]	1%[11.4 µM]	-5%[10.9 µM]	-5%[9.22 µM]
CN(C)c1ccc(-c2cc(N(C)Cc3ccco3)ncn2)cc1	13µM*	?	-2%[11.4 µM]	-39%	13µM*
COc1ccc(-c2n[nH]c(C)c2-c2ccc(Cl)cc2)c(O)c1OC	?	25µM*	?	-23%	13µM*
O=C(O)[C@@H]1CCCN[C@H]1C(=O)O	11%	13%	-11%	.	-6%
Cc1nn2cc(-c3ccc(N)cc3)nc2s1	?	-16%	0%	.	-27%
CCCOC(=O)c1ccc(OCC(O)Cn2c(C)nc3ccccc32)cc1 (stereo not drawn)	-9%	13µM*	?	-19%	-7%
CCCCCCCCCCCCCCCCCC(=O)NC[C@@H](COP(=O)([O-])OCC[N+](C)(C)C)OCC	?	31%	-22%	.	?
COc1ccccc1NC(=O)c1sc2nc(-c3ccco3)ccc2c1N	11%	-10%	-1%	-7%	3%
NC1=N[C@H](c2ccc(Cl)cc2)N(c2ccc(S(=O)(=O)Nc3ncccn3)cc2)C(N)=N1	0%[9.22 µM]	?	1%[11.4 µM]	7%[10.9 µM]	15%[9.22 µM]
COc1ccc(CCNC(=O)c2cc(-c3ccc(C)cc3)nc3n[nH]c(-c4ccccc4)c23)cc1OC	-21%	.	1%	-15%[10.9 µM]	-11%
Brc1cccc(-c2nnc(-c3ccccc3)o2)c1	-26%	7%	5%	-56%	?
CC(C)(C)c1ccc(C(=O)Nc2onc3c2CCCC3)cc1	13µM*	.	-2%	-12%[10.9 µM]	13µM*
CCc1ccccc1Nc1nn2c(=O)c3ccc(C(=O)NCc4ccc(C)cc4)cc3nc2s1	-5%	.	?	-6%[10.9 µM]	?
Cc1nn(C(=O)c2cccs2)c(N)c1-c1ccccc1	?	.	1%	-8%	13µM*
COCc1cc(=O)n2c(-c3ccc(C)cc3)n[nH]c2n1	10µM*	.	?	-30%	10µM*
SMILES	p53ts 39C kill	ERK AVP inh	IkB signaling	Imprint erasure	p53ts 32C kill
O=C1c2[nH]nc(-c3ccc(Br)cc3)c2C(c2cccc(O)c2)N1c1ccc(Cl)cc1 (stereo not drawn)	16µM*	.	?	3%[10.9 µM]	?
CS(=O)(=O)c1oc(-c2ccc(F)cc2)nc1S(=O)(=O)c1ccc(Cl)cc1	4µM*	.	?	-40%[10.9 µM]	13µM*
CCOc1ccc(C(=O)Nc2ccc3nc(Nc4cccc(C(F)(F)F)c4)cc(C)c3c2)cc1OCC	.	.	.	.	0%
Cc1ccc(-c2nc(C#N)c(NCc3cccc4c3OCO4)o2)cc1	0%	?	?	-16%	9%
COc1cccc(NC(=O)c2oc3ccccc3c2NC(=O)C(C)(C)C)c1	2%	13%	?	-9%	5%
CCOc1ccc(C2=C(C(=O)CC)Sc3nncn3N2C(=O)CC)cc1	?	.	?	26%[10.9 µM]	11µM*
CCC(C)(C)C(=O)O[C@@H]1C[C@@H](C)C=C2C=C[C@H](C)[C@H](CC[C@@H]3C[C@@H](O)CC(=O)O3)[C@H]21	.	9%	?	-21%	.
CC(=O)N1CCN(c2ccc(Nc3ncnc4c3oc3ccccc34)cc2)CC1	2%	20µM*	?	-42%	-29%
Cc1ccc(N2C(=O)c3ccccc3C2O)nc1 (stereo not drawn)	5µM*	3%	?	-93%	4µM*
CC(=O)OCC1OC(Oc2cc(OC(C)=O)c3c(=O)cc(-c4ccc(OC(C)=O)c(OC(C)=O)c4)oc3c2)C(OC(C)=O)C(OC(C)=O)C1OC(C)=O (stereo not drawn)	-25%	-12%	.	-34%	-27%
CN(C)CCNC(=O)c1ccc(Cc2nc3ccccc3[nH]2)cc1	-6%	.	.	.	-1%
O=C(O)CCC(=O)c1ccc[nH]1	6%[9.22 µM]	2%[11.5 µM]	1%[11.4 µM]	-7%[10.9 µM]	-1%[9.22 µM]
CCOc1ccc(C(=O)Nc2onc3c2CCCC3)cc1	16µM*	.	3%	-40%[10.9 µM]	6.3µM*
O=C1c2ccccc2C(Nc2ccc3c(c2)OCO3)N1Cc1ccc2c(c1)OCO2 (stereo not drawn)	-3%	2%	1%	-24%	1%
CCCc1ccc(-c2ccc(F)c(N)c2)nc1	7.9µM*	14%	?	-92%	4µM*
O=S(=O)(c1cccc(C(F)(F)F)c1)n1c(/C=C/c2ccccc2)nc2ccccc21	13µM*	.	-1%	-29%[10.9 µM]	13µM*
Cc1cc(C)c2sc(N3CCN(C(=O)C4CC4)CC3)nc2c1	7.9µM*	.	-5%	-14%[10.9 µM]	?
CCS(=O)(=O)c1ncc(N(Cc2ccccc2)Cc2ccco2)c(C(=O)Nc2cccc(Cl)c2C)n1	3%	.	?	-6%[10.9 µM]	4%
O=C(O)Cn1c(=O)oc2cc(S(=O)(=O)N3CCOCC3)ccc21	4%	.	3%	-4%	7%
C[Si](C)(c1ccc(C(=O)O)cc1)c1ccc(C(=O)O)cc1	-4%[9.22 µM]	17%[11.5 µM]	0%[11.4 µM]	7%[10.9 µM]	10%[9.22 µM]
CC1=CC(=C2C(=O)c3ccccc3C2=O)C=C(C)O1	-10%	-12%	-2%	-20%	-11%
CSc1cccc(Nc2cc(C(=O)NCCCN(Cc3ccccc3)C(C)C)c3ccccc3n2)c1	16µM*	.	-5%	-13%[10.9 µM]	?
